According to PubChem BioAssay:
“And” between values parts separate entries of the source, which are not always exact repeats. Equal values may be shown once. Records with an inconclusive call do not appear. The source made the active and inactive calls.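 Rule for the calls, unless noted: active = normalized viability below 100% at a tested concentration; inactive = the rest.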

Legend:
[1] = viability loss in pontine glioma line – cell-based, SU-DIPG-XVII, MIPE5.0, CellTiter-Glo, qHTS, dose response (AID 1347060; cut-off not given, nearly all actives have AC50 up to about 26 µM;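 for AC50: cells exposed to compound for 48 hours before viability readout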); conditions: CellTiter-Glo ATP luminescence
[2] = viability loss in pontine glioma line – cell-based, SU-DIPG-XIII, MIPE4.0, CellTiter-Glo, qHTS, dose response (AID 1347061; cut-off not given, nearly all actives have AC50 up to about 37 µM;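 note: cells exposed to compound for 48 hours before readout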); conditions: CellTiter-Glo ATP luminescence
[3] = viability loss in pontine glioma line – cell-based, JHH-DIPG-1, MIPE4.0, CellTiter-Glo, qHTS, dose response (AID 1347062; cut-off not given, nearly all actives have AC50 up to about 27 µM;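 for AC50: cells exposed to compound for two days before readout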); conditions: JHH-DIPG-1 viability, CellTiter-Glo ATP luminescence
[4] = viability loss in pontine glioma line – cell-based, SU-DIPG-IV, MIPE4.0, CellTiter-Glo, qHTS, dose response (AID 1347063; cut-off not given, nearly all actives have AC50 up to about 30 µM;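 note: compound exposure lasted 48 hours before the viability readout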); conditions: CellTiter-Glo ATP luminescence
[5] = viability loss in pontine glioma line – cell-based, SU-DIPG-XXV, MIPE5.0, CellTiter-Glo, qHTS, dose response (AID 1347065; cut-off not given, nearly all actives have AC50 up to about 26 µM;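 note: cells exposed to compound for 48 hours before ATP readout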); conditions: CellTiter-Glo ATP luminescence
[6] = growth inhibition of DIPG cells – cell-based, MIPE4.0 library, CellTiter-Glo luminescence, qHTS (AID 1347066; cut-off not given, nearly all actives have AC50 up to about 30 µM;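 note: cells exposed to compound for 48 hours before readout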); conditions: SU-DIPG-VI viability, CellTiter-Glo ATP luminescence
[7] = growth inhibition of DIPG cells – cell-based, MIPE5.0 library, qHTS (AID 1347068; cut-off not given, nearly all actives have IC50 up to about 30 µM;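 for IC50: cells exposed to compound for 48 hours before viability readout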); conditions: SU-DIPG-XXV viability
[8] = viability loss with induced miR-34 in A549 – imaging, A549 dox-inducible miR-34, nuclei and caspase counts, primary screen (AID 1347080;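 active = compounds whose cell count with miR-34 switched on is under 0.7 times the count with it off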); conditions: A549 miR-34 inducible, Hoechst nuclei count, 48 h
[9] = MELAS cybrid and Rieske KO viability enhancers – cell-based, MELAS cybrids, Rieske KO mouse fibroblasts, CellTiter-Glo, primary screen (AID 1508586;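 active = mean z-score across replicates of 1.96 or higher in either the MELAS or the Rieske mutant cell line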;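 note: z relative to plate mean and SD of compound and empty wells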); conditions: low glucose
[10] = drug combination growth inhibition, ovarian cancer – cell-based, oncology-focused library, rucaparib conditional, profiling panel (AID 1508598); conditions: patient-derived ovarian cancer cells, CellTiter-Glo viability, 144 h, stronger effect = lower value
[11] = JHH-DIPG-1 glioma cell viability, MIPE5.0 library, CellTiter-Glo luminescence, qHTS (AID 1347067; cut-off not given, nearly all actives have AC50 up to about 26 µM;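 note: cells exposed to compound for 48 hours before readout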); conditions: JHH-DIPG-1 glioma viability, CellTiter-Glo ATP luminescence
[12] = viability loss in pontine glioma line – cell-based, SU-DIPG-XIII, MIPE5.0, CellTiter-Glo, qHTS, dose response (AID 1347064; cut-off not given, nearly all actives have AC50 up to about 23 µM); conditions: CellTiter-Glo ATP luminescence
[13] = compounds altering HSF1 focus formation in cells – imaging, Selleck Cancer Library (AID 1347162; in the data active = plate-normalised HSF1 focus index below about 0.46); conditions: human cells, HSF1 nuclear foci imaging, at 10 µM; SSMD: measured here: HSF1 foci SSMD mean; cell count: measured here: cell number; plate-normalised HSF1 focus index: stronger effect = lower value
[14] = stronger effect = lower value, cell number ratio, induced over uninduced
[15] = measured here: relative caspase fold change +Dox/-Dox
[16] = measured here: total cells with miR-34 induction, stronger effect = lower value
[17] = measured here: total cells without miR-34 induction
[18] = MELAS cybrid survival, CellTiter-Glo 48 h, stronger effect = higher value
[19] = Rieske KO mouse fibroblast survival, CellTiter-Glo 72 h
[20] = at 0.000305 µM, OCI-C5x cells, with rucaparib 10 µM, 100% = cells with rucaparib alone
[21] = at 0.000305 µM, OCI-C5x cells, without rucaparib
[22] = at 0.000305 µM, OCI-P5x cells, with rucaparib 20 µM, 100% = cells with rucaparib alone
[23] = at 0.000305 µM, OCI-P5x cells, without rucaparib
[24] = at 0.00122 µM, OCI-C5x cells, with rucaparib 10 µM, 100% = cells with rucaparib alone
[25] = at 0.00122 µM, OCI-C5x cells, without rucaparib
[26] = at 0.00122 µM, OCI-P5x cells, with rucaparib 20 µM, 100% = cells with rucaparib alone
[27] = at 0.00122 µM, OCI-P5x cells, without rucaparib
[28] = at 0.00488 µM, OCI-C5x cells, with rucaparib 10 µM, 100% = cells with rucaparib alone
[29] = at 0.00488 µM, OCI-C5x cells, without rucaparib
[30] = at 0.00488 µM, OCI-P5x cells, with rucaparib 20 µM, 100% = cells with rucaparib alone
[31] = at 0.00488 µM, OCI-P5x cells, without rucaparib
[32] = at 0.0195 µM, OCI-C5x cells, with rucaparib 10 µM, 100% = cells with rucaparib alone
[33] = at 0.0195 µM, OCI-C5x cells, without rucaparib
[34] = at 0.0195 µM, OCI-P5x cells, with rucaparib 20 µM, 100% = cells with rucaparib alone
[35] = at 0.0195 µM, OCI-P5x cells, without rucaparib
[36] = at 0.0781 µM, OCI-C5x cells, with rucaparib 10 µM, 100% = cells with rucaparib alone
[37] = at 0.0781 µM, OCI-C5x cells, without rucaparib
[38] = at 0.0781 µM, OCI-P5x cells, with rucaparib 20 µM, 100% = cells with rucaparib alone
[39] = at 0.0781 µM, OCI-P5x cells, without rucaparib
[40] = at 0.313 µM, OCI-C5x cells, with rucaparib 10 µM, 100% = cells with rucaparib alone
[41] = at 0.313 µM, OCI-C5x cells, without rucaparib
[42] = at 0.313 µM, OCI-P5x cells, with rucaparib 20 µM, 100% = cells with rucaparib alone
[43] = at 0.313 µM, OCI-P5x cells, without rucaparib
[44] = at 1.25 µM, OCI-C5x cells, with rucaparib 10 µM, 100% = cells with rucaparib alone
[45] = at 1.25 µM, OCI-C5x cells, without rucaparib
[46] = at 1.25 µM, OCI-P5x cells, with rucaparib 20 µM, 100% = cells with rucaparib alone
[47] = at 1.25 µM, OCI-P5x cells, without rucaparib
[48] = at 5 µM, OCI-C5x cells, with rucaparib 10 µM, 100% = cells with rucaparib alone
[49] = at 5 µM, OCI-C5x cells, without rucaparib
[50] = at 5 µM, OCI-P5x cells, with rucaparib 20 µM, 100% = cells with rucaparib alone
[51] = at 5 µM, OCI-P5x cells, without rucaparib

C=C(c1ccc(C(=O)O)cc1)c1cc2c(cc1C)C(C)(C)CCC2(C)C
0.712 and -0.251: z-score [9, 19]
1.39 and 1.44: fold change [8, 15]
6740 and 7440: cell count [8, 17]
6410 and 6330: cell count [8, 16]
active: AC50 [1] 23500 nM | AC50 [5] 118 nM | viability [10, 22] 90.9% | viability [10, 26] 96% | viability [10, 44] 98%
inactive: outcome [2] | outcome [3] | outcome [4] | outcome [6] | outcome [7] | fold change [8, 14] 0.951 and 0.85 | z-score [9, 18] 0.149 and 0.79 | viability [10, 20] 115% | viability [10, 21] 109% | viability [10, 23] 106% | viability [10, 24] 116% | viability [10, 25] 109% | viability [10, 27] 111% | viability [10, 28] 112% | viability [10, 29] 120% | viability [10, 30] 108% | viability [10, 31] 120% | viability [10, 32] 108% | viability [10, 33] 119% | viability [10, 34] 113% | viability [10, 35] 124% | viability [10, 36] 106% | viability [10, 37] 106% | viability [10, 38] 112% | viability [10, 39] 125% | viability [10, 40] 103% | viability [10, 41] 122% | viability [10, 42] 115% | viability [10, 43] 130% | viability [10, 45] 122% | viability [10, 46] 117% | viability [10, 47] 126% | viability [10, 48] 101% | viability [10, 49] 128% | viability [10, 50] 116% | viability [10, 51] 125%

Cn1c2cc(S(C)=O)sc2c2cnn(Cc3cccc(N)c3)c(=O)c21 (stereo not given)
inactive: outcome [1] | outcome [2] | outcome [3] | outcome [4] | outcome [5] | outcome [6] | outcome [11] | outcome [7]

Cc1nc2cnc3ccc(C#Cc4cccnc4)cc3c2n1-c1ccc(C(C)(C)C#N)cc1
active: AC50 [1] 468 nM | AC50 [2] 590 nM | AC50 [3] 166 nM | AC50 [4] 29.6 nM | AC50 [5] 209 nM | AC50 [6] 1180 nM | AC50 [11] 1660 nM | IC50 [7] 2630 nM

Cc1cc2c(cc1C1(c3ccc(C(=O)O)cn3)CC1)C(C)(C)CCC2(C)C
2.63: SSMD [13]
7020: cell count [13]
inactive: outcome [1] | outcome [2] | outcome [3] | outcome [4] | outcome [12] | outcome [7] | plate-normalised HSF1 focus index [13] 1.16

CC(C)C[C@H](NC(=O)[C@@H](NC(=O)c1cccc(-c2ccccc2)n1)[C@@H](C)O)B(O)O
active: AC50 [1] 45.6 nM | AC50 [2] 16600 nM | AC50 [3] 52.6 nM | AC50 [4] 23.5 nM | AC50 [5] 20.4 nM | AC50 [6] 66.2 nM | AC50 [11] 81.1 nM | IC50 [7] 25.7 nM

CN[C@@H](C)[C@H]1[C@H](O)C[C@@]2(C)[C@@H]3CC[C@H]4C(C)(C)[C@@H](NC)CC[C@@]45C[C@@]35CC[C@]12C
inactive: outcome [1] | outcome [2] | outcome [3] | outcome [4] | outcome [5] | outcome [6] | outcome [11] | outcome [7]

OC[C@H]1OC(O)C[C@@H](O)[C@@H]1O (stereo not given in full)
inactive: outcome [1] | outcome [2] | outcome [3] | outcome [4] | outcome [5] | outcome [6] | outcome [11] | outcome [7]

CCN1CCN(Cc2ccc(-c3cc4c(N[C@H](C)c5ccccc5)ncnc4[nH]3)cc2)CC1
active: AC50 [1] 14800 nM | AC50 [2] 5260 nM | AC50 [3] 13200 nM | AC50 [4] 46.9 nM | AC50 [5] 18600 nM | AC50 [6] 23500 nM | viability [10, 22] 97.2% | viability [10, 26] 100% | viability [10, 34] 98% | viability [10, 42] 98.7% | viability [10, 44] 96.1% | viability [10, 46] 90.3% | viability [10, 48] 70.8% | viability [10, 50] 64.4%
7280: cell count [13]
inactive: plate-normalised HSF1 focus index [13] 1.06 | viability [10, 20] 113% | viability [10, 21] 121% | viability [10, 23] 117% | viability [10, 24] 110% | viability [10, 25] 123% | viability [10, 27] 120% | viability [10, 28] 110% | viability [10, 29] 127% | viability [10, 30] 108% | viability [10, 31] 118% | viability [10, 32] 109% | viability [10, 33] 124% | viability [10, 35] 115% | viability [10, 36] 106% | viability [10, 37] 129% | viability [10, 38] 102% | viability [10, 39] 123% | viability [10, 40] 119% | viability [10, 41] 146% | viability [10, 43] 112% | viability [10, 45] 114% | viability [10, 47] 118% | viability [10, 49] 117% | viability [10, 51] 105%
1.68: SSMD [13]

CC(C)Nc1cc(C(F)(F)F)cc2nc(NC(=O)c3cccnc3)nn12
inactive: outcome [1] | outcome [2] | outcome [3] | outcome [4] | outcome [5] | outcome [6] | outcome [11] | outcome [7]

Cc1[nH]nc2ccc(-c3cncc(OC[C@@H](N)Cc4ccccc4)c3)cc12
active: AC50 [1] 1660 nM | AC50 [2] 4690 nM | AC50 [3] 1180 nM | AC50 [4] 2640 nM | AC50 [5] 1480 nM | AC50 [6] 10500 nM | AC50 [11] 1480 nM | IC50 [7] 1660 nM

O=C(Nc1cccc(Nc2ncc(Br)c(NCCc3cnc[nH]3)n2)c1)N1CCCC1
active: AC50 [1] 4170 nM | AC50 [2] 16600 nM | AC50 [3] 16600 nM | AC50 [4] 16600 nM | AC50 [5] 1660 nM | AC50 [6] 14800 nM | AC50 [11] 3720 nM
2540: cell count [8, 17]
0.914: fold change [8, 15]
0.495: z-score [9, 19]
2420: cell count [8, 16]
inactive: outcome [7] | fold change [8, 14] 0.952 | z-score [9, 18] -0.631
